# Measured values as given in ChEMBL document CHEMBL1157539, “Thousands of chemical starting points for antimalarial lead identification” (Nature, 2010).
# “And” between values parts separate entries of the source, which are not always exact repeats. Equal values may be shown once.
# Legend:
# Assay type in all cases: functional
# Plasmodium falciparum [1] = assay: GSK_TCMDC: Inhibition of Plasmodium falciparum 3D7 in whole red blood cells, using parasite LDH activity as an index of growth. Test compounds present at 2uM
# Plasmodium falciparum [2] = assay: GSK_TCMDC: Inhibition of Plasmodium falciparum Dd2 in whole red blood cells, using parasite LDH activity as an index of growth. Test compounds present at 2uM
# HepG2 = assay: GSK_TCMDC: Percent inhibition of human HepG2 cell line. Test compounds present at 10uM.
Compound,Inhibition (Plasmodium falciparum [1]),Inhibition (Plasmodium falciparum [2]),Inhibition (HepG2)
Cc1noc(-c2cccs2)c1C(=O)NC(C)c1cccc2ccccc12 (stereo not drawn),97%,95%,0%
Cc1n[nH]c2ccc(-c3cc(OC[C@@H](N)Cc4ccccc4)cnc3-c3ccccc3OCc3cccc(F)c3)cc12.O=C(O)C(F)(F)F,91%,91%,55%
Cc1ccc(CNC(=O)[C@H](CC(C)C)Nc2cc(C)nc(NCC3CCCCC3)n2)cc1.O=C(O)C(F)(F)F,96%,44%,6%
CC1(C)NC(N)=NC(=N)N1OCOc1cc(Cl)c(Cl)cc1Cl.Cl,96%,98%,66%
COc1c(Br)cc(Br)cc1-c1ccc(CN2C3CCCC2CCC3)[nH]1.Cl,88%,83%,42%
O=C(Nc1ccc(Oc2ccccc2)cc1)N(Cc1ccc(-c2ccc(CN3CCNCC3)cc2)cc1)C1CCN(Cc2ccccc2)CC1.O=C(O)C(F)(F)F,100%,73%,31%
O=[N+]([O-])c1nc(Br)n(Cc2ccc(Cl)cc2)n1,96%,95%,0%
Cc1cnc2ccc(NS(=O)(=O)c3ccc4c(Cl)cccc4c3)cc2c1N1CCNCC1.Cl,100%,3%,24%
CCC1(c2ccccc2)N=C(N)N(CCCc2ccccc2)C1=O (stereo not drawn),90%,96%,17%
Cc1c(F)cc(C(=O)NC2CC2)cc1-c1ccc2c(c1)c(C)nn2S(=O)(=O)c1cccs1,91%,92%,34%
Cc1ccc(F)c(CN2CCC(N3CC(c4ccccc4)(c4ccccc4)OC3=O)CC2)c1Cl,95%,89%,11%
CN(C)c1ccc(CN2CCCCC(NC(=O)c3cc(-c4ccccc4F)cs3)C2)cc1.O=C(O)C(F)(F)F (stereo not drawn),100%,28%,13%
N#Cc1c(N2CCN(c3ccc(F)cc3)CC2)nc(N)c2c(N)nc3c(c12)CC(=O)N3C1CC1,95%,82%,2%
COc1ccc2nc3cc(Cl)ccc3c(Nc3ccc(Sc4ccc(Nc5c6ccc(Cl)cc6nc6ccc(OC)cc56)cc4)cc3)c2c1.Cl,92%,94%,1%
O=C(Nc1cc(C(F)(F)F)cc(C(F)(F)F)c1)c1cc(C(F)(F)F)cc(C(F)(F)F)c1,100%,86%,21%
CCOc1ccc2c(=NN=Cc3ccccn3)cc(C)[nH]c2c1,98%,1%,19%
CCCc1cc(=O)[nH]c(-n2nc(C)cc2NC(=O)CC(c2ccccc2)c2ccccc2)n1,97%,88%,39%
CCc1cn2c3c(cc(C(=O)N[C@@H](Cc4ccccc4)[C@H](O)CNCC(C)C)cc13)N(C)S(=O)(=O)CC2,98%,99%,0%
O=C(N[C@H]1CCCC[C@H]1C(=O)O)c1ccccc1,95%,3%,7%
N#Cc1ccc(-c2ccc(C(=O)NCCCCN3CCC(c4ccc5c(c4OCC(N)=O)CCCC5)CC3)nc2)cc1,100%,97%,21%
O=C(Cc1cccc(Cl)c1)N1CCc2cc3nccc(N4CCN5CCC[C@H]5C4)c3cc21,96%,4%,14%

Compound,Inhibition (Plasmodium falciparum [1]),Inhibition (Plasmodium falciparum [2]),Inhibition (HepG2)
CCc1cc2c(N)nc(N)nc2nc1-c1ccccc1,91%,0%,18%
CCc1nc(N)nc(N)c1-c1ccc(Cl)cc1 [PYRIMETHAMINE],94% and 93%,0%,71% and 66%
c1nc2nc3c(c(Nc4ccc5c(c4)CCC5)n2n1)CCC3,87%,70%,0%
COc1cc2nc(NCCCO)nc(Nc3ccc(Oc4ccccc4)cc3)c2cc1OC,100%,100%,24%
COc1cc(CNc2ccc(N3CCCC3)cc2)cc(Cl)c1OC,100%,94%,41%
O=c1ccc(CNc2nc(NCCc3ccccc3)nc3ccc(Cl)cc23)c[nH]1,99%,16%,9%
Cc1nn(CC(O)Cn2c3ccc(Br)cc3c3cc(Br)ccc32)c(C)c1Br (stereo not drawn),98%,81%,4%
Cc1ccc(CON2C(N)=NC(N)=NC23CCCCC3)c2ccccc12.Cl,98%,56%,57%
Cc1ccc(Oc2c(-c3ccccc3CN3CCCC3CN(C)C)cnn(C)c2=O)cn1.O=C(O)C(F)(F)F (stereo not drawn),88%,9%,0%
C=CCC1OC(=O)c2cc(OC)cc(OC)c21 (stereo not drawn),95%,100%,100%
CC1(C(=O)Nc2ccc([N+](=O)[O-])cc2O)CC2c3ccccc3C1c1ccccc12 (stereo not drawn),98%,16%,37%
CN(C)CCNC(=O)N1CCCN(c2ncnc3cc(-c4ccccc4)sc23)CC1.O=C(O)C(F)(F)F,96%,37%,5%
Cc1cc(F)ccc1Nc1nc(N(C)c2ccccc2)c2cc(OCCN(C)C)ccc2n1,94%,55%,37%
Cc1ccccc1N1CCN(c2ccc(C(=O)NC(C)C)cn2)CC1.O=C(O)C(F)(F)F,89%,91%,13%
Cc1cc(C(=O)CN2C(=O)NC3(CCCc4ccccc43)C2=O)c(C)n1Cc1ccco1 (stereo not drawn),90%,0%,11%
Cc1ccc(NC(=O)Nc2cccc(Cl)c2)cc1-c1ccc(C(=O)Nc2ccncc2)cc1,97%,49%,67%
CCC(C)NS(=O)(=O)c1ccc2nc(Nc3ccc(C)cc3)n([C@H](C)C(C)(C)C)c2c1 (stereo partly drawn),98%,98%,2%
COc1cc(OC)cc(-c2nn(-c3ccc([N+](=O)[O-])cc3C#N)c(=S)n2Cc2ccco2)c1,100%,100%,11%
CC[C@H](C)CNC(=O)c1cncc(-c2ccc(CNCCOc3ccccc3)cc2)c1.O=C(O)C(F)(F)F,90%,0%,7%
Cc1cccc2nc(-c3cccc(-c4ccc(NC(=O)C(C)(C)c5ccccn5)cc4)c3)[nH]c12,97%,4%,0%
Br.CCCCCCCCn1c2c(c(=N)c3c1CCC3)CCC2,99%,93%,47%

Compound,Inhibition (Plasmodium falciparum [1]),Inhibition (Plasmodium falciparum [2]),Inhibition (HepG2)
COc1c(C2CCN(CCCCNC(=O)c3noc(-c4ccc(C#N)cc4)n3)CC2)ccc2c1CCCC2,99%,0%,32%
O=C(Nc1ccnc(N2CC3CC2CN3Cc2cccc(O)c2)c1)c1ccc(F)cc1.O=C(O)C(F)(F)F (stereo not drawn),92%,0%,2%
COc1cccc(OC)c1C(=O)N1CCC2(CC1)C(=O)N(CC(=O)NC1CCCCC1)CN2c1ccccc1,92%,91%,16%
Cc1cc(=O)c(-c2ccc(Oc3cccc(C(F)(F)F)c3)cc2)c(C)[nH]1,97% and 96%,97% and 95%,8% and 14%
O=C(/C=C/c1ccc(Cl)c(Cl)c1)NC1CCC(CN2CCC(c3nc4ccccc4n3CCCO)CC2)CC1 (stereo not drawn),99%,28%,28%
C=CCOC(=O)N1CCC(CNCc2cccc(-c3cccc(-c4nc5cccc(C)c5[nH]4)c3)c2)C1.O=C(O)C(F)(F)F (stereo not drawn),100%,69%,22%
COc1ccc(CNC2CCN(C)CC2)cc1-c1ccc(S(=O)(=O)NCCN2CCCC2)s1.O=C(O)C(F)(F)F,90%,1%,2%
CC(NCCC1CCC(NC(=O)N[C@H](C)C(O)(c2ccccc2)c2ccccc2)CC1)c1cccc2ccccc12 (stereo partly drawn),86%,58%,43%
O=C(/C=C/c1ccc(Cl)c(Cl)c1)NCCCCCN1CC[C@H](NC(=O)Nc2ccc(Oc3ccccc3)cc2)C1,100%,14%,47%
CC(=O)Nc1ccc(OCCCCN(Cc2ccccc2C(F)(F)F)c2ccc(C#N)c(C(F)(F)F)c2)cc1,80%,47%,0%
Cc1cc(-c2ccc3c(c2)CCN(CCCOc2ccc4c(c2)CCN4C(=O)/C=C/c2ccccc2Cl)CC3)no1,88%,50%,52%
CCN(CC(C)O)C(=O)c1ccc(-c2ccc(-c3nc4cccc(C)c4[nH]3)cc2)cc1 (stereo not drawn),94%,13%,18%
Cc1cccc2nc(-c3ccc(-c4cccc(CNC(C)C)c4)s3)[nH]c12.O=C(O)C(F)(F)F,100%,97%,12%
COc1cc2nc(N[C@@H](CO)c3ccccc3)nc(NCc3ccccc3)c2cc1OC,100%,71%,6%
CC1CN(Cc2ccc(-c3ccc(-c4nc5ccccc5[nH]4)cc3)cc2)CC(C)O1.O=C(O)C(F)(F)F (stereo not drawn),98%,96%,48%
CCc1cn2c3c(cc(C(=O)N[C@@H](Cc4ccccc4)[C@H](O)CNCc4ccccc4)cc13)N(C)S(=O)(=O)CC2.O=CO,98%,99%,3%
Cc1cc(N(C)C)nc(Nc2ccc(NC(=O)c3cccc(F)c3)cc2)n1,100%,62%,0%
COc1cc(OC)c2c(C)cc(NCCCn3ccnc3)nc2c1,100%,22%,6%
Br.CCCC1N=C(N)N=C(N)N1c1cccc([N+](=O)[O-])c1 (stereo not drawn),96%,1%,0%
